Data on 107 compounds can be found in PubChem BioAssay AID1030 (National Center for Advancing Translational Sciences (NCATS), 2008).

Structures are written as SMILES. Screen size: about 220,000 compounds; about 16,000 (7.3%) were called active. Where a call stands in place of a potency, no number is given. Inconclusive results (about 25%) are left out. The call rests on the fitted dose curve; in most records, active means well fitted inhibition curve with a large enough effect (not every such curve was filed as active); inconclusive means small, poorly fitted or top-dose-only effect, or another doubt; inactive means no such curve, though single readings can be large or run the other way. Many of the other results were omitted from the sample, so actives are more common in it than they were.
Potency means the concentration at half of the fitted maximal effect.

The target in the test is Aldehyde dehydrogenase 1A1 (Homo sapiens) (UniProt P00352). As to the kind of experiment: qHTS Assay for Inhibitors of Aldehyde Dehydrogenase 1 (ALDH1A1). Particulars: Purified ALDH1A1, NADH fluorescence, propionaldehyde substrate; series mostly up to 75.3 µM. In general terms: qHTS replaces the single test concentration by a dilution series.
Aldehyde dehydrogenase 1A1 (Homo sapiens), sequence (P00352 whole entry, looked up): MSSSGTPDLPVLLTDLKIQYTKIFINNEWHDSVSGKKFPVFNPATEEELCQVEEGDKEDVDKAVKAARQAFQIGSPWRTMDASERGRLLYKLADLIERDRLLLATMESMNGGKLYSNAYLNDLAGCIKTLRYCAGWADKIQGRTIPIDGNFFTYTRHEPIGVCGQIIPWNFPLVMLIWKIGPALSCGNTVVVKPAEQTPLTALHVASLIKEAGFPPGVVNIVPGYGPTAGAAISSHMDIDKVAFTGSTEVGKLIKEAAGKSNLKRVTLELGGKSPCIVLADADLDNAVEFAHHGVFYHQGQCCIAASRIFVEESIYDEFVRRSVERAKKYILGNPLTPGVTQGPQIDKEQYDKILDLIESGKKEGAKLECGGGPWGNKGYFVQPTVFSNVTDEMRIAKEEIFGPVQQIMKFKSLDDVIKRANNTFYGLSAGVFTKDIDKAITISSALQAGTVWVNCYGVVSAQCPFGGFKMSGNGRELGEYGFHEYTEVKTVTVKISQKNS
For `COc1cccc(C(=O)Nc2nc3ccc(S(C)(=O)=O)cc3s2)c1`, the Potency result was “inactive”.
Same read-out and setting: next, `O=C(CSCc1ccc(Cl)cc1)N1CCCCC1`: 11.2 µM (active); `NS(=O)(=O)c1ccc(CCNC(=O)c2ccc(Cl)cc2[N+](=O)[O-])cc1`: “inactive”.
The same measure, in the same setting: the result for `Cc1ccc(C(=O)Cn2cccn2)cc1` reads “inactive”.
For the compound `COc1ccc(-c2nnc3ccc(SCc4ccccc4)nn23)cc1`, the Potency entry was “inactive”.
The same measure, in the same setting: the result for `Cc1cc(=O)oc(C)c1C(=O)NCCN(C)Cc1ccccc1` reads “inactive”; that for `CCOC(=O)Cn1nnnc1C`, “inactive”; that for `Cc1ncn(C23CC4CC(CC(O)(C4)C2)C3)n1`, “inactive”.
On the same count and under the same terms, next, `COC(=O)c1ccc(CSc2nncn2N)cc1`: “inactive”; `Cc1cccc(N=Nc2c(C)[nH]n(-c3ccccc3)c2=O)c1`: “inactive”; `O=C(/C=C/c1ccc(Cl)c([N+](=O)[O-])c1)c1cccnc1`: “inactive”.
Still for that read-out and setting: the result for `O=C(CN(C(=O)c1csnn1)c1cccc(F)c1)NCc1ccc(F)cc1` reads “inactive”; that for `CNC(=O)c1c(NC(NC(=O)c2ccco2)C(=O)c2ccc(Cl)cc2)sc2c1CCCC2` (configuration not stated), 14.1 µM (active).
In the case of `CC(=O)NCCc1nc2cc(NC(=O)c3ccccc3)ccc2n1C`, the Potency entry is “inactive”.
As to `C=CCN1c2ccccc2[C@]23C[C@@H](C(=O)OC)N(S(=O)(=O)c4ccc([N+](=O)[O-])cc4)C2=NC(C(=O)OC)=C(C(=O)OC)[C@H]13`, the activity, negative = inhibition was -3.11% [at 13.5 µM] (inactive).
In the case of `C[C@@]12CCC(=O)C=C1CC[C@H]1C2[C@@H](O)C[C@]2(C)[C@@H]1CC[C@@]2(O)C(=O)COC(=O)C1CCCC1` (some centres not stated), the activity, negative = inhibition is -0.294% [at 13.5 µM] (inactive).
Turning to `CC1CC(C)CN(CCC(=O)Nc2ccc3c(c2)CCC3)C1` (configuration not stated), the Potency entry was “inactive”.
Turning to `COc1ccc(NC(=O)COc2ccc(C(=O)OCC(=O)N(C)C3CCS(=O)(=O)C3)cc2OC)cc1` (configuration not stated), the Potency result is “inactive”.
Same read-out and setting: the result for `CC1=NN(C(=O)c2ccc(Br)cc2)C(O)(c2ccccc2)C1` (configuration not stated) reads “inactive”; that for `O=C(Nc1cccnc1)c1cc2cc(Br)ccc2oc1=O`, “inactive”.
Still for that read-out and setting: the result for `Cc1cccc(NC(=O)Nc2ccc3c(c2)OCO3)n1` reads “inactive”; that for `CC1=C(C)CC(C(=O)NC(C)CCc2ccccc2)C(C(=O)O)C1` (configuration not stated), “inactive”; that for `Cc1ccccc1CN1CCN(C(=O)c2cccc(F)c2)CC1`, 15.8 µM (active).
Same read-out and setting: the result for `CCOc1ccc2sc(NS(=O)(=O)c3ccc(N)cc3)nc2c1` reads “inactive”; that for `Cc1[nH]c2c(C(=O)N3CCCC(CCC(=O)NCc4ccccc4F)C3)cccc2c1C` (configuration not stated), “inactive”.
For `O=C(Nc1ccc(Cl)c(Cl)c1)N1CC=C(c2ccccc2)CC1`, the Potency entry is “inactive”.
The same measure, in the same setting: the result for `Cc1c(NC(=O)CCC2CCCCC2)cc(C(=O)N2CCOCC2)cc1[N+](=O)[O-]` reads “inactive”; that for `CN(C)c1ccc(C=NCCc2ccc(S(N)(=O)=O)cc2)cc1`, 0.708 µM (active); that for `C=CCNc1nc(Nc2ccc(Cl)cc2)nc(OC)n1`, “inactive”.
Same read-out and setting: next, `CCC1CCCCN1CCNS(=O)(=O)c1ccc2c(c1)CCN2C(C)=O` (configuration not stated): “inactive”; `CCCN(CC(=O)Nc1ccccc1C)C(=O)c1cc(=O)[nH]c2ccccc12`: “inactive”.
Same read-out and setting: the result for `Cc1ccc2nc(-c3ccccn3)cc(C(=O)Nc3ccc4c(c3)OCO4)c2c1` reads “inactive”.
For the compound `CC(N=Cc1nc(-c2ccccc2)oc1O)c1ccccc1` (configuration not stated), the Potency entry is “inactive”.
On the same count and under the same terms, the result for `CCN(CC(=O)NC1CCS(=O)(=O)C1)S(=O)(=O)c1ccccc1` (configuration not stated) reads “inactive”; that for `C=C1O[C@@](CO)(n2cnc3c(N)ncnc32)[C@H](O)[C@@H]1O`, “inactive”.
On the same count and under the same terms, the result for `CCOC(=O)N1CCN(C(c2cccnc2)c2ccc3cccnc3c2O)CC1` (configuration not stated) reads 1.58 µM (active); that for `CC(C)OCCCNc1nc2c(c(=O)n(Cc3ccccc3F)c(=O)n2C)n1C`, “inactive”.
Regarding `O=C(Nc1ccc(NC(=O)c2ccco2)c(Cl)c1)c1cccc([N+](=O)[O-])c1`, the Potency result was “inactive”.
For the compound `O=C(CSc1ncnc2c1nnn2Cc1ccc(F)cc1)NC1CCCC1`, the Potency entry is “inactive”.
On the same count and under the same terms, next, `Nc1nc(SCc2ccccc2Cl)n[nH]1`: “inactive”; `CC1=C/C(=N\OS(=O)(=O)c2ccccc2)C=CC1=O`: 11.2 µM (active).
With `O=C(O)Cc1ccc(-c2ccccc2)cc1`, the Potency entry was “inactive”.
Regarding `Cc1cccc(NC(=S)NCCc2ccc(F)cc2)c1C`, the Potency entry is “inactive”.
The same measure, in the same setting: next, `Cn1cccc1/C=C1\SC(=O)N(CC(=O)Nc2ccc(F)cc2)C1=O`: “inactive”; `Cc1noc(C)c1COc1cccc(C(=O)Nc2cccnc2)c1`: “inactive”.
On the same count and under the same terms, next, `O=S(=O)(NN=C1CCCCCCC1)c1ccc(Br)cc1`: 11.2 µM (active); `CCS(=O)(=O)c1ccc(C(=O)NC)c(Cl)c1Cl`: “inactive”; `CCc1nnc(NC(=O)CSc2nc3c(c(=O)n2-c2ccccc2OC)SCC3)s1`: 22.4 µM (active).
Turning to `Cc1cc(=O)[nH]c(N/N=C/c2c(C)nn(-c3ccccc3Cl)c2Cl)n1`, the Potency was 5.01 µM (active).
The same measure, in the same setting: the result for `O=C(CSc1nc2cc3c(cc2c(=O)n1CCC1=CCCCC1)OCO3)NCc1ccco1` reads “inactive”; that for `Cc1cccc(NC(=S)N2CCCC(c3nc4ccccc4[nH]3)C2)c1` (configuration not stated), “inactive”.
The same measure, in the same setting: the result for `CC1CCN(S(=O)(=O)c2ccc(S(=O)(=O)NCc3ccco3)cc2)CC1` reads “inactive”; that for `CNC(=O)CN1C(=O)c2ccccc2S1(=O)=O`, “inactive”; that for `COc1cccc(C(=O)Nc2cccnc2)c1OC`, “inactive”.
The same measure, in the same setting: the result for `Cc1ccc(Cn2nnc3c(=O)n(CC(=O)N4CCCCC4)cnc32)cc1` reads “inactive”; that for `O=C(c1ccc(Cl)cc1)c1cnc(Nc2ccccc2)s1`, “inactive”.
For the compound `Cn1c(=O)c([N+](=O)[O-])c(Oc2ccccc2)c2ccccc21`, the Potency was 17.8 µM (active).
As to `CCCCNC(=O)C(=O)c1ccccc1NC(C)=O`, the Potency result was “inactive”.
As to `CCOC(=O)c1ccc(NC(=O)c2cc(=O)[nH]c3ccccc23)cc1`, the Potency result is “inactive”.
On to `CCOC(=O)N1CCC(=NNC(N)=O)CC1`, for which the Potency entry was “inactive”.
On the same count and under the same terms, the result for `CCn1c(-c2cccnc2Cl)nc2cc(C)c(C)cc21` reads “inactive”; that for `Cc1ccccc1NC(=O)NNC(=O)OC(C)(C)C`, “inactive”.
The same measure, in the same setting: next, `COc1ccc(OC)c(S(=O)(=O)Nc2ccccc2F)c1`: “inactive”; `Cc1ccc2nc(C)cc(N/N=C/c3ccc(F)cc3)c2c1`: “inactive”; `Cn1cnnc1Sc1ccc(S(C)(=O)=O)cc1[N+](=O)[O-]`: “inactive”.
On the same count and under the same terms, next, `CN1C(=O)C(CC(=O)Nc2ccccc2)S/C1=N/c1nccs1` (configuration not stated): “inactive”.
Take `CCCCC1=CC2=CC(=O)C(C)(OC(=O)CC)C(=O)C2=CN1CCCOC(C)C` (configuration not stated): the activity, negative = inhibition is -5.05% [at 13.5 µM] (inactive).
Turning to `CC(C(=O)NC1CCCC1)N(c1ccc(Oc2ccccc2)cc1)S(C)(=O)=O` (configuration not stated), the Potency entry was “inactive”.
In the case of `Cc1cccc(-n2c(C)cc(/C=N/NC(N)=S)c2C)c1`, the Potency was 3.16 µM (active).
As for `Cc1cccc(C(=O)OC(C)CN2CCN(C)CC2)c1` (configuration not stated), the Potency result was “inactive”.
On the same count and under the same terms, next, `CN1CCN(CC#CCC2(O)c3ccccc3-c3ccccc32)CC1`: “inactive”.
Same read-out and setting: the result for `COC(=O)/C=C\C(=O)Nc1cccc([N+](=O)[O-])c1` reads 0.178 µM (active); that for `CCC1SC(CC)C(=O)N(CC(=O)NC2CCCCC2)C1=O` (configuration not stated), “inactive”.
`Fc1cccc(Cc2noc(CN3CCN(c4cnccn4)CC3)n2)c1`: the Potency entry was “inactive”.
On the same count and under the same terms, next, `CNC(=S)N/N=C/c1ccc(N2CCOCC2)s1`: 8.91 µM (active); `CN1CCNC(=O)C1CC(=O)N1CC=C(c2ccc(F)cc2)CC1` (configuration not stated): “inactive”; `CCOc1ccc(CN2CCN(Cc3ccon3)CC2CCO)cc1` (configuration not stated): “inactive”.
Turning to `O=C(COc1ccc(NC(=O)c2ccccc2[N+](=O)[O-])cc1)c1ccc(F)cc1`, the Potency result was “inactive”.
For the compound `CN(C)S(=O)(=O)c1cccc(C(=O)Nc2cccnc2)c1`, the Potency entry is “inactive”.
In the case of `CC(=O)Nc1ccc(Nc2c([N+](=O)[O-])cc(S(C)(=O)=O)cc2[N+](=O)[O-])cc1`, the Potency entry is “inactive”.
`C(=N/N1CCN(c2ccccc2)CC1)/c1cccs1`: the Potency result was “inactive”.
As for `Cc1ccnc(NC(=O)c2ccoc2C)c1`, the Potency entry was “inactive”.
Same read-out and setting: the result for `CC(NC(=O)COC(=O)c1ccc2c(c1)OCO2)c1ccccc1` (configuration not stated) reads “inactive”.
As to `O=C(c1ccc(F)cc1)C1CCN(Cc2cn[nH]c2-c2ccccc2)CC1`, the Potency result was “inactive”.
On the same count and under the same terms, next, `CC1CCCC(NC(=O)c2cccc(N3CCCC3=O)c2)C1C` (configuration not stated): “inactive”.
As for `CSCCNCc1cn(-c2ccc(F)cc2F)nc1-c1ccccc1C`, the Potency was 35.5 µM (active).
Still for that read-out and setting: the result for `CN(C)CCCN(C(=O)COc1ccccc1)c1nc2c(Cl)cccc2s1` reads “inactive”; that for `COc1ccc(C)cc1NC(=O)CCS(=O)(=O)c1cccc2nonc12`, “inactive”.
Still for that read-out and setting: next, `Cc1ccc(S(=O)(=O)N(C)CC(=O)NC2CCCC2)cc1`: “inactive”.
Regarding `COC(=O)c1cc(C(=O)OC)cc(N2C(=O)CC(N3CCN(c4ccccc4)CC3)C2=O)c1` (configuration not stated), the Potency was 31.6 µM (active).
Same read-out and setting: the result for `O=C1CCC[C@@H]2CC(N3CCCCC3)C[C@@H]3CCN1[C@H]23` (some centres not stated) reads “inactive”.
In the case of `C=C(C)CSc1nc(N)c2c3c(sc2n1)CCC3`, the Potency result was “inactive”.
On the same count and under the same terms, the result for `CC1CCCCN1C(=S)NCc1ccccc1` (configuration not stated) reads “inactive”; that for `O=[N+]([O-])c1ccc(NCCCO)c(C(F)(F)F)c1`, 15.8 µM (active).
The same measure, in the same setting: the result for `CCOC(=O)c1c(NC(=S)NC(=O)c2ccco2)sc2c1CCCC2` reads “inactive”; that for `CCC(C)Sc1nc2c(c(=O)[nH]c(=O)n2C)n1CC(O)COc1cccc2ccccc12` (configuration not stated), 25.1 µM (active); that for `Cc1ccc(C)c(NC(=O)CCC(=O)N/N=C2/CC(=O)CC(C)(C)C2)c1`, “inactive”.
With `CCc1ccc2c(c1)cc(CN(C(=S)Nc1ccccc1Cl)C1CC1)c1nnnn12`, the Potency entry is “inactive”.
Turning to `COc1ccc(OC)c(C(=O)c2ccc(C(=O)O)cc2)c1`, the Potency entry was “inactive”.
On the same count and under the same terms, next, `CCCOc1ccc(C2c3c(oc4cc(C)c(C)cc4c3=O)C(=O)N2CCCN2CCOCC2)cc1` (configuration not stated): 3.98 µM (active).
Still for that read-out and setting: the result for `CCN(CC)C(=O)CSc1nnc(-c2cnccn2)n1-c1ccc(C)cc1` reads “inactive”.
The same measure, in the same setting: next, `COc1cccc(NC(=O)NCc2ccc(F)cc2)c1`: “inactive”; `COc1ccc(C(=O)Nc2ccc(S(=O)(=O)NC(C)C)cc2)cc1`: “inactive”; `CC(C)N(C(=O)Cn1c(SCC(=O)N2CCN(c3ccccc3)CC2)nc2ccccc21)C(C)C`: 25.1 µM (active).
Regarding `CCC1CCCCN1C(=O)CSc1nc2c(c(=O)n(C)c(=O)n2C)n1C` (configuration not stated), the Potency is 12.6 µM (active).
On the same count and under the same terms, next, `COc1ccc(/C=N/NC(=O)C(C)N(c2ccc(OC)cc2)S(C)(=O)=O)cc1` (configuration not stated): “inactive”.
As for `COc1ccc(-n2c(=S)[nH]c3sc4c(c3c2=O)CCc2ccccc2-4)cc1`, the Potency was 3.98 µM (active).
